The whole screen tested about 150,000 compounds, of which about 6,500 (4.3%) were called active. Inconclusive results (about 12%) are left out. This is one part of a sample in which actives are shown more often than they occur. Calls follow the shape of the dose curve; as a rule, active = well fitted inhibition curve with a large enough effect (not every such curve was filed as active); inconclusive = small, poorly fitted or top-dose-only effect, or another doubt; inactive = no such curve, though single readings can be large or run the other way.
Target: 15-hydroxyprostaglandin dehydrogenase [NAD(+)] (Homo sapiens) (UniProt P15428)
Sequence (P15428 whole entry, looked up): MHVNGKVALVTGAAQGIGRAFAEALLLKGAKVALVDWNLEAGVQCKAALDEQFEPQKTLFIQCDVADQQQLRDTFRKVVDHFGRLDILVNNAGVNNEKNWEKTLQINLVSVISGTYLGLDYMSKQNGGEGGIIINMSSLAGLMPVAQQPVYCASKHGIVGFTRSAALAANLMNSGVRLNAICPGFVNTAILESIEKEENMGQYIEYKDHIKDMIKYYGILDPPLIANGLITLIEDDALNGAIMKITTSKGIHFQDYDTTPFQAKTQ
Test: qHTS Assay for Inhibitors of HPGD (15-Hydroxyprostaglandin Dehydrogenase)
Conditions: purified HPGD, NADH fluorescence kinetic, PGE2 substrate; activity change, negative = inhibition: hits give low values
Outline: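 20 nM HPGD preincubated 15 min at room temperature with compound in 50 mM Tris-HCl pH 8, 0.01% Tween 20. Started with 1 mM NAD+ and 30 uM prostaglandin E2; NADH fluorescence (360/450 nm) read 5 times over 30-s intervals, last minus first.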
% is scaled to controls: 0 for no effect and ±100 for the full control effect; potency is read from the fitted curve at half-maximal effect.

Activity change, negative = inhibition, inactive:
C#CCNc1nc(C(C)C)nc2c1nnn2Cc1ccccc1F -2.63%
CCCc1nnc(NC(=O)c2cccs2)s1 -3.96%
CN(C)c1ccc(C(CNC(=O)c2ccc(F)cc2)c2c[nH]c3ccccc23)cc1 (centres undefined) -5.43%
COc1ccc(C/C(C)=N/NC(=O)c2ccncc2)cc1 -13.4%
CC(=O)NC1=NN(C(C)=O)C(C)(c2ccc(C)cc2)S1 (centres undefined) -5.01%
CCOC(=O)c1[nH]c2c(c1-c1ccccc1)C(=O)CC(c1ccc(Cl)cc1)C2 (centres undefined) -2.93%
CC(C)c1ccc(/C=C/C(=O)NNC(=O)c2cccnc2)cc1 -6.71%
COc1ccccc1N1CCN(C(=O)c2ccc(S(=O)(=O)N3CCCCC3)cc2)CC1 -4.4%
O=c1c2c(ncn1Cc1ccccc1)nc1n2CCC1 -17.9%
Cc1ccc(C(=O)NC2CCN(C(=O)N3CCOCC3)CC2)cc1 -4.3%
Cc1cc(N2CCOCC2)nc(-c2ccc(Br)cc2)n1 -7.33%
O=C1N(c2ccc(Cl)cc2)C(c2ccc(Cl)cc2)N2CCCN12 (centres undefined) 4.12%
COc1ccc(N(C(=O)c2ccc(C)cc2)S(=O)(=O)c2cccs2)cc1 -10%
COC(=O)c1onc(-c2c(OC)cc(OC)cc2OC)c1C(=O)OC -3.93%
Cc1cccc(NC(=O)CSc2nc3[nH]ncc3c(=O)[nH]2)c1 -11%
Cc1ccc(C(C)C)cc1OCCN1CCCC1 7.86%
CCCCOc1ccc(C(=O)NCc2ccncc2)cc1 -5.73%
O=c1ccn(Cc2ccccc2Cl)cc1 0.459%
O=C(/C(=C/c1cccc(Cl)c1)c1nc2ccccc2[nH]1)c1ccccc1 -17.6%
CCCNC(=O)NC(=O)COC(=O)CC(NC(N)=O)c1ccc(Cl)cc1 (centres undefined) -4.57%
CN(c1ccc(C(=O)NCc2ccccn2)cc1)S(C)(=O)=O -25.1%
O=C(CSc1nnc(-c2cccnc2)n1CCc1ccccc1)NCc1ccccc1 -12.6%
Nc1ccc(-c2sc(N)nc2-c2ccccc2)cc1 -11%
O=C(CN1CCN(c2ccc(O)cc2)CC1)NC1CCCc2ccccc21 (centres undefined) -19.6%
Cc1cc([N+](=O)[O-])c(-c2ccc(/C=N/n3cnnc3)o2)cc1Cl -28.3%
COc1ccc(OCc2cccc(C(=O)N3CCCC3)c2)cc1 -28.1%
COc1ccc(O[C@H]2C=C[C@@H](c3ccccc3)O[C@@H]2CO/N=C/C[C@@H]2C=C[C@H](OC(C)=O)[C@@H](COC(C)=O)O2)cc1 -8.59%
Cc1nnc(SCC(=O)N2CCc3ccccc3C2)s1 -6.45%
CCOc1ncccc1C(=O)N(CC)CC(=O)Nc1ccc(NC(C)=O)cc1 -1.26%
O=C(O)c1cccc(N2C(=O)Nc3ccccc3N2O)c1 -2.37%
Cc1ccccc1NC(=O)CSC1=NCCN1 -5.67%
COc1ccc(N2C(=O)C(O)C2c2ccc(C)cc2)cc1 (centres undefined) -14.1%
Cc1ccc(-n2c(C)cc(C(=O)CSc3nnc4ccccn34)c2C)cc1 -16.1%
CCOC(=O)C1CCCN(C(=O)C2CCN(c3nnc(-n4cccc4)s3)CC2)C1 (centres undefined) -22.6%
CCCCOc1ccc(C(=O)NCC(=O)OCC(=O)N2CCN(S(=O)(=O)c3ccc(C)cc3C)CC2)cc1 -0.54%
CCCCC/C=C\C/C=C\CCCCCCCCCC(N)=O -6.01%
O=C(Nc1ccn(Cc2ccc(F)cc2)n1)c1ccncc1 1.11%
O=C(NC1CCCCC1)c1cc([N+](=O)[O-])ccc1N1CCOCC1 -0.536%
CCCc1cc(=O)[nH]c(SCC(=O)N2CCN(S(=O)(=O)c3ccc(C)cc3C)CC2)n1 -0.796%

Potency, active:
CCOc1ccccc1C(=O)NCc1ccco1 22.4 µM
CC(C)c1ccc(Nc2ncccc2C#N)cc1 25.1 µM
Cc1c(C(=O)NCC2CCCO2)sc2nc(-c3ccccc3)cn12 (centres undefined) 28.2 µM
COC(=O)Cc1ccc(NC(=S)NCc2ccccc2)cc1 20 µM
Cc1ccccc1-c1ccc(Nc2ccc(C(=O)N3CCOCC3)cc2)nn1 22.4 µM
COc1ccccc1-n1cnc2cc(NS(=O)(=O)c3ccccc3)ccc21 14.1 µM
O=C(CSc1nc2c(cnn2-c2ccc(F)cc2)c(=O)[nH]1)N1CCCCCC1 15.8 µM
CCn1c(=N)n(CC(=O)c2cccc(OC)c2)c2ccccc21 35.5 µM
Cc1ccc(NC(=O)N2CCC(c3nc4c(nnn4Cc4c(F)cccc4Cl)c(=O)[nH]3)CC2)cc1 12.6 µM
COc1ccc(C(C[N+](=O)[O-])n2nc(C)cc2C)cc1 (centres undefined) 31.6 µM

Source: PubChem BioAssay AID894 (National Center for Advancing Translational Sciences (NCATS), 2007)
